# Assay outcomes deposited in PubChem BioAssay by University of Pittsburgh Molecular Library Screening Center.
# This excerpt belongs to a sample that is enriched for hits.
# HIV RNase H inh-1: HIV-1 RT RNase H inhibitors, primary screen, biochemical, fluorescence; Gag-Pol polyprotein (Human immunodeficiency virus type 1 group M subtype B (isolate …; RT-RNase H RNA/DNA duplex cleavage; inhibition, % at 10 µM; 1.9% of 65,000 active; AID 565, 2006; in the data active = inhibition above about 50%
# HIV RNase H inh-2: HIV-1 RT RNase H inhibitors, retest, confirmation, biochemical. shares compounds with HIV RNase H inh-1. Recombinant RT RNase H, fluorescent RNA/DNA duplex cleavage. inhibition, % at 10 µM. 39% of 1,000 active; in the data active = inhibition above about 48%
# The depositor's hits bear a star.
SMILES,HIV RNase H inh-1,others
Cc1ccc(NC(=O)CSc2nnc(-c3ccco3)c(-c3ccco3)n2)cc1,97*,HIV RNase H inh-2=28
COc1ccccc1N(O)C1CC(=O)N(c2ccc(Br)cc2)C1=O (stereo not drawn),68*,HIV RNase H inh-2=25
COc1ccc(C2C3=C(CC(C)(C)CC3=O)Nc3c2c(=O)[nH]c(=O)n3Cc2ccccc2)cc1 (stereo not drawn),11,
COc1cccc(C2C3CN(C)CC=C3C(C#N)=C(N)C2(C#N)C#N)c1OC (stereo not drawn),0,
CC(NC(=O)Nc1nnc(C(F)(F)F)s1)N1C(=O)C2C3C=CC(C3)C2C1=O (stereo not drawn),-8,
Cc1cc(C)n2nc(Nc3ccccc3)cc2n1,30,
COCCOC(=O)c1c(C)nc(SCC(=O)Nc2ccc(OC)cc2)c(C#N)c1-c1ccco1,-2,
O=C1c2sc3nc4ccccc4n3c2C(=O)N1c1ccccc1Cl,85*,HIV RNase H inh-2=72*
OCCn1nc2c3ccccc3nc-2n(-c2ccccc2)c1=S,89*,HIV RNase H inh-2=14
Cn1nnnc1SCC1=C(C(=O)O)N2C(=O)[C@@H](NC(=O)[C@H](O)c3ccccc3)[C@H]2SC1,61*,
CCn1c(CNC(=O)c2ccc(OC)cc2)nnc1SCC(=O)c1ccccc1,4,
COCCSc1ccccc1C(=O)NCCCn1ccnc1,18,
c1ccc(OCc2nn3c(Cn4cnc5ccccc54)nnc3s2)cc1,38,
COc1cccc(-n2c(SCC(=O)NCCc3ccccc3)nnc2-c2ccoc2C)c1,-6,
CC(C)[C@H]1C(=O)N2CCC[C@H]2[C@]2(O)O[C@](NC(=O)[C@@H]3C=C4c5cccc6[nH]cc(c56)C[C@H]4N(C)C3)(C(C)C)C(=O)N12,1,
CN(C)c1ccc(NC(=O)CCCc2ccccc2)cc1,12,
CCc1ccccc1N1CSC2=C(C#N)C(c3ccccc3F)CC(=O)N2C1 (stereo not drawn),89*,HIV RNase H inh-2=59*
Cc1cccc(-c2nc(CN3CCCC(C(=O)NC4CCCCCC4)C3)c(C)o2)c1 (stereo not drawn),6,
CC1CCN(c2nc3ccc(C(=O)O)cc3s2)CC1,-11,
Cc1nn(-c2ccccc2)c(Cl)c1C(=O)Nc1c(C)n(C)n(-c2ccccc2)c1=O,-2,
CCN(CC)CCCN1C(=O)C(=O)/C(=C(/O)c2ccccc2)C1c1cc(OC)ccc1OC (stereo not drawn),-6,
CSc1nnc(-c2ccco2)c(-c2ccco2)n1,77*,HIV RNase H inh-2=43
Cc1nc(N2CCN(C)CC2)c2c(C)c(C(=O)Nc3ccc(F)cc3)sc2n1,-3,
COCCOC(=O)c1c(C)oc2ccc(OC(=O)c3c(OC)cccc3OC)cc12,3,
Cn1cc(Cl)c(C(=O)N2CCN(c3ncccn3)CC2)n1,-9,
SMILES,HIV RNase H inh-1,others
Cc1ccccc1N1C(=O)N(c2cccc(C(F)(F)F)c2)C2CS(=O)(=O)CC21 (stereo not drawn),-1,
C=CCc1c(C)nc(SCC(=C)C)[nH]c1=O,-22,
O=C(c1ccccc1)c1ccccc1C(=O)N1CCOCC1,-2,
O=P(c1ccccc1)(c1ccccc1)C(c1ccco1)N1CCOCC1 (stereo not drawn),-7,
COc1ccc(-c2nc(-c3ccc(NC(=O)c4ccc(Br)o4)cc3)no2)cc1OC,-5,
CC(C)=CCC(C)(C)C1OCCN1C(=O)Nc1ccccc1 (stereo not drawn),-7,
Cc1c(C(=O)NC2=NCCS2)oc2ccccc12,-17,
c1ccc(-c2nnc3sc(Cc4cccs4)nn23)cc1,0,
CC1Oc2ccccc2N(CC(=O)c2ccccc2)C1=O (stereo not drawn),0,
N#Cc1c(NC(=O)CSc2nnnn2C2CCCCC2)sc2c1CCCC2,0,
C1=CC2c3ccccc3NC(c3ccncc3)C2C1 (stereo not drawn),3,
O=C(O)Cn1c(O)c(C=Nc2ccccc2)sc1=S,-3,
COc1ccc(OC)c(C2CC(=O)N3CN(c4ccccc4F)CSC3=C2C#N)c1 (stereo not drawn),27,
COC(=O)c1[nH]c2ccccc2c1NC(=O)CNC1CCCCC1,-1,
CCc1nnc2sc(-c3ccc(NC(=O)c4ccco4)cc3)nn12,0,
O=C1NCC2=C1C(c1ccc(Br)cc1)Nc1ccccc1N2 (stereo not drawn),8,
N#CCC(=O)Nc1sc2c(c1C(N)=O)CCCC2,-14,
NC(=O)c1oc2ccccc2c1NC(=O)c1nc2ccccc2s1,5,
O=c1[nH]c2cc3c(cc2cc1C(c1nnnn1C1CCCC1)N1CCSCC1)OCCO3 (stereo not drawn),61*,HIV RNase H inh-2=32
CCn1ncc(Br)c1C(=O)Nc1sc2c(c1C(N)=O)CCC2,1,
Cc1cc(C)cc(NC(=O)C2CCCN(c3nccc(C)n3)C2)c1 (stereo not drawn),-5,
Cc1c(CNC(=O)c2nn3c(c2Cl)NC(c2ccccc2)CC3C(F)(F)F)cnn1C (stereo not drawn),2,
Cc1cccc(NC(=O)CSc2nnc(-c3ccc(S(=O)(=O)N4CCCC4)cc3)o2)c1,3,
O=C(NCCC1=CCCCC1)C1CCN(S(=O)(=O)c2cccc3nsnc23)CC1,-4,
O=C(O)/C=C/c1ccc(O)c(O)c1,74*,HIV RNase H inh-2=76*
SMILES,HIV RNase H inh-1,others
CN1CCc2c(sc3c2C(=O)NC(c2cn(Cc4ccccc4)c4ccccc24)N3)C1 (stereo not drawn),9,
O=C(CSc1nnc(C2CCCCC2)n1Cc1ccccc1)NCc1ccco1,-3,
c1ccc(-c2ccccn2)nc1,0,
Cc1ccccc1NC(=O)CSc1nc(N)c(C#N)c(-c2cccs2)c1C#N,40,
O=C(O)C1Nc2c(C(=O)N3CCOCC3)cccc2C2C=CCC12 (stereo not drawn),77*,HIV RNase H inh-2=35
CCCCn1c(SCc2cc(=O)[nH]c3ccccc23)nc2c1c(=O)n(C)c(=O)n2C,-9,
O=C(Nc1nnc(-c2ccccc2)s1)c1ccc(Cl)c(S(=O)(=O)N2CCOCC2)c1,6,
Cc1ccc(CSc2nnc(-c3ccccn3)n2C)cc1,-6,
COc1ccc2[nH]c3nc(SCc4nnc(-c5ccc(C)cc5)o4)nnc3c2c1,60*,HIV RNase H inh-2=8
CCn1c(=NC(=O)c2ccc(S(=O)(=O)N3CCOCC3)cc2)sc2cccc(OC)c21,-3,
O=c1c2ccccc2nc2sc3ccccc3n12,-24,
COc1cc(C2C(C#N)=C(N)Oc3n[nH]c(C)c32)cc2c1OCO2 (stereo not drawn),3,
Cc1ccsc1C(=O)Nc1nnc(-c2ccco2)o1,4,
CC1CC(C)CN(Cc2nc(N)nc(Nc3ccc4ccccc4c3)n2)C1 (stereo not drawn),8,
CN(C)c1ccc2c(c1)N=C(c1ccco1)OP2(=S)N1CCOCC1 (stereo not drawn),89*,HIV RNase H inh-2=68*
O=C(NCC1COc2ccccc2O1)C1CCC(CNc2c(N3CCCCC3)c(=O)c2=O)CC1 (stereo not drawn),6,
CCN(Cc1ccncc1)C(=O)c1cccs1,-2,
c1cc(C(c2nnnn2C2CCCC2)N2CCOCC2)ccn1 (stereo not drawn),-5,
COc1cc(-c2nnc3sc(-c4ccncc4)nn23)cc(OC)c1OC,14,
CC1(C)Cc2c(sc3nc(SCC(=O)NCc4ccco4)n(-c4ccccc4)c(=O)c23)CS1,13,
C=CCn1c(SCC(=O)NCc2ccccc2)nnc1-c1ccccc1O,-3,
c1ccc2c(c1)CCN(c1nc3cc4c(cc3s1)OCO4)C2,43,
CCCc1cc(=O)[nH]c(/N=C(/NC(=O)C(C)N2C(=O)c3ccccc3C2=O)Nc2ccccc2)n1 (stereo not drawn),2,
COC(=O)c1ccccc1NC(=O)c1sc(=S)n(C)c1N,87*,HIV RNase H inh-2=74*
COCCNC(=O)c1ccc(C(=O)NCCOC)s1,-11,
SMILES,HIV RNase H inh-1,others
Cc1cccc(N2C(=O)CC(N(O)c3ccccc3)C2=O)c1 (stereo not drawn),2,
CCn1cc(C(=O)NCc2ccco2)c(=O)c2cc(S(=O)(=O)N3CCc4ccccc4C3)ccc21,65*,HIV RNase H inh-2=63*
COC(=O)C1=C(C)N(C)C(C)=C(C(=O)OC)C1c1ccc(F)c(Br)c1,-26,
c1ccc2c(c1)OCC(c1nnc3sc(-c4ccc5c(c4)OCO5)nn13)O2 (stereo not drawn),85*,HIV RNase H inh-2=69*
O=C(CSc1nnc(-c2ccccn2)n1Cc1ccccc1)Nc1ccc2c(c1)OCO2,77*,HIV RNase H inh-2=6
O=C(Nc1ccccc1C(=O)N1CCCCC1)C1CCCCC1,-6,
Clc1cc(NCc2cccs2)ccc1N1CCOCC1,2,
COc1ccccc1C1CC(c2ccccc2)Nc2ncnn21 (stereo not drawn),-15,
